Here are results for 14 molecules from PubChem BioAssay AID1211 (NMMLSC, 2008).

In the assay the target is Estrogen receptor (Homo sapiens) (UniProt P03372). Briefly: displacement of fluorescent estrogen from ERalpha – cell-based, Cos7 ERalpha-GFP, flow cytometry, primary screen (AID 1211).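 Note: 0% = DMSO vehicle wells and 100% = no E2-Alexa633 signal left.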 The note with it: fluorescent ligand competition, stronger effect = higher value. (A flow cytometer gives signals particle by particle.)

Activity calls are given as the source filed them. The rule behind the calls is not given here.

Chain of Estrogen receptor (Homo sapiens) (P03372 whole entry, looked up): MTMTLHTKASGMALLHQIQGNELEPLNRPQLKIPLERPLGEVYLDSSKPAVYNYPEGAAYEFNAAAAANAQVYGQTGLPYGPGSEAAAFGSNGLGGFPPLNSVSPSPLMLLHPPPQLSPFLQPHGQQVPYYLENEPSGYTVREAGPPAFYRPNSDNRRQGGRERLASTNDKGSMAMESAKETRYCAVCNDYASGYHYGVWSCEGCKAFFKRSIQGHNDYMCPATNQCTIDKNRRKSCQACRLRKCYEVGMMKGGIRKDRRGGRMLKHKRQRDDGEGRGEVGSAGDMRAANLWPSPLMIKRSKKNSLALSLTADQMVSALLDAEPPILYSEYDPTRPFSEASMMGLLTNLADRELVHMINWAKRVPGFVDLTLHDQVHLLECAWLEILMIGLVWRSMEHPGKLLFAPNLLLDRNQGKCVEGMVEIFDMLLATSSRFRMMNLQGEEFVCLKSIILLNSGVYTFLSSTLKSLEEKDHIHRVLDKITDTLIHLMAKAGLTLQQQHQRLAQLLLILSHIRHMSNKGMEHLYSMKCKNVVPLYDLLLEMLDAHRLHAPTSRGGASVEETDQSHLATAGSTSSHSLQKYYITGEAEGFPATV

Take `Nc1ccc(-c2cc(-c3cccc(N)c3)nc(-c3ccccc3)n2)cc1`: the inhibition of ligand binding was 42% (inactive) (at 10 µM) and 2% (binding inhibition, at 0.1 µM).

As for `COc1cc(-c2nc3ccccn3c2/N=C/c2ccccc2)ccc1O`, the inhibition of ligand binding by setting is: (at 10 µM) 53% (inactive); (binding inhibition, at 0.1 µM) 11%.

For `Cc1oc2c(C)c(O)ccc2c(=O)c1N1C(=O)c2ccccc2C1=O`, the inhibition of ligand binding was 9% (inactive) (at 10 µM) and 52% (binding inhibition, at 0.1 µM).

For the molecule `Oc1ccc(-c2nc3ccc4ccccc4c3c3c2CCC3)cc1O`, the inhibition of ligand binding is 41% (inactive) (at 10 µM) and 44% (binding inhibition, at 0.1 µM).

`Cc1cc([N+](=O)[O-])c2c(c1C)C1C=CCC1C(c1ccccn1)N2` (stereo not drawn): the inhibition of ligand binding reads like this: (at 10 µM) 72% (active); (binding inhibition, at 0.1 µM) 10%.

`COc1nnc(-c2ccc(C(=O)N3C[C@@H]4C[C@H](C3)c3cccc(=O)n3C4)cc2)c2ccccc12`: the inhibition of ligand binding runs as follows: (at 10 µM) 1% (inactive); (binding inhibition, at 0.1 µM) 6%.

Regarding `O=C(Nc1cnn(C23CC4CC(CC(C4)C2)C3)c1)c1cnn2c(C(F)(F)F)cc(-c3ccco3)nc12`, the inhibition of ligand binding is 48% (inactive) (at 10 µM) and 25% (binding inhibition, at 0.1 µM).

As for `CNc1nnc(-c2cc3cc(Cl)ccc3oc2=O)s1`, the inhibition of ligand binding reads like this: (at 10 µM) 29% (inactive); (binding inhibition, at 0.1 µM) 58%.

Take `Cc1cc(C(=O)CSc2nnc(-c3ccccc3F)o2)c(C)n1Cc1cccs1`: the inhibition of ligand binding reads like this: (at 10 µM) 69% (active); (binding inhibition, at 0.1 µM) 16%.

As for `Cc1cc(=O)oc2c(CN3CCC(C)CC3)c(O)c(Cl)cc12`, the inhibition of ligand binding (at 10 µM) is 10% (inactive) and the inhibition of ligand binding (binding inhibition, at 0.1 µM) turned out to be 6%.

Regarding `COc1cc(CCC(=O)OCC(=O)Nc2ncc(Cl)cc2Cl)cc(OC)c1OC`, the inhibition of ligand binding was 3% (inactive) (at 10 µM) and 27% (binding inhibition, at 0.1 µM).

Take `Cc1cc2n(c1)CCn1c(C)ccc1-2`: the inhibition of ligand binding runs as follows: (at 10 µM) 26% (inactive); (binding inhibition, at 0.1 µM) 53%.

Regarding `COc1ccc(-c2nnc(SCC(=O)/C(C#N)=C(\C)N)o2)cc1`, the inhibition of ligand binding is 40% (inactive) (at 10 µM) and 16% (binding inhibition, at 0.1 µM).

In the case of `c1ccc(OCc2nnc3sc(C4COc5ccccc5O4)nn23)cc1` (stereo not drawn), the inhibition of ligand binding is 0% (inactive) (at 10 µM) and 5% (binding inhibition, at 0.1 µM).
